# From ChEMBL document CHEMBL3988442, “University of Dundee, Small-Polar-MMV Screening Library” (2021)
# Molecular target: T1, Aspartate--tRNA(Asp/Asn) ligase (Mycobacterium tuberculosis (strain ATCC 25618 / H37Rv)) (UniProt P9WFW3); also: in the data most compounds retested in dose-response had high values
# T1 sequence (whole entry): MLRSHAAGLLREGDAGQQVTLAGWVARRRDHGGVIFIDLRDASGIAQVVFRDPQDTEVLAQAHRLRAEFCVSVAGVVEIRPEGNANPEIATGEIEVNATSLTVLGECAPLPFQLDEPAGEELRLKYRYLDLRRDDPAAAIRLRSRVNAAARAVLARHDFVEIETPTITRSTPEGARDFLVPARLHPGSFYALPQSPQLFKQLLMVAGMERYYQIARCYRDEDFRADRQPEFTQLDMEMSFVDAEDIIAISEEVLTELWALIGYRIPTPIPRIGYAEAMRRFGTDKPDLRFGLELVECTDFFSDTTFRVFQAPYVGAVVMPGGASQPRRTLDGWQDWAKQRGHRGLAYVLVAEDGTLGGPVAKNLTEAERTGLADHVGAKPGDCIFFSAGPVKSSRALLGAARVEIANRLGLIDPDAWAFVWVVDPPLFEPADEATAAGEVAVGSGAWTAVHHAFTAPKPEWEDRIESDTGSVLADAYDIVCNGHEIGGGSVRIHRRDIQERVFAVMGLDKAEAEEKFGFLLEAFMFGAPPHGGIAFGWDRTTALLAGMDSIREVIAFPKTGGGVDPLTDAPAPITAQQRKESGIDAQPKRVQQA
# Assay: Assay for Asp RNA synthetase-1 from Mycobacterium tuberculosis
# Format: functional
# Parameters: scale not given: direction of the effect not stated beside the values
# Settings: 30 µM
row,Compound,Percent Effect
1,Cc1n[nH]c(C2CN(CC(=O)NCCc3ccsc3)CCO2)n1 (stereo not given),-3.33%
2,CN(C)CC1CN(Cc2ccc3c(c2)OCO3)Cc2nccn2C1 (stereo not given),9.35%
3,Cc1cc(C(=O)NCc2ccc(N3CCCC(C(N)=O)C3)cc2)[nH]n1 (stereo not given),-3.98%
4,Cc1ccc(OCCCNC(=O)NC(C)c2nncn2C)cc1 (stereo not given),-2.1%
5,COCCN(Cc1ccoc1)C(=O)c1c(F)cccc1Cl,-3.31%
6,COCC(=O)N1CCCC2(CCN(c3ccsc3)C2=O)C1 (stereo not given),-1.49%
7,Cc1cc(CNc2cc(Cl)ccc2Cl)no1,-1.12%
8,Cn1cc(CN2CCCN(C(=O)c3ccc4c(c3)COC4)CC2)cn1,-0.281%
9,Cc1cccc(C(=O)N2CCCCC2c2ccc(CN(C)C)cc2)n1 (stereo not given),-2.28%
10,Cn1cc(Cl)cc1C(=O)N1CCN(Cc2ccsc2)CC1,-1.54%
11,CC(C)C(C(=O)N1CCCN(Cc2nccn2C)CC1)N1CCCC1 (stereo not given),-3.15%
12,COC(=O)C(NC(=O)COC1CCCC1)c1cc(F)ccc1F (stereo not given),-3.52%
13,CCc1nc(CN2CCCC(NCc3cc(C)no3)C2)no1 (stereo not given),3.46%
14,CNS(=O)(=O)c1cccc(CNc2nccc(C(F)(F)F)n2)c1,3.75%
15,O=C([C@H]1CCCO1)N1CCc2ncnc(NC3CC3)c2CC1,2.52%
16,Cc1cnc2n(c1=O)CC(C(=O)Nc1cccc3cccnc13)CS2 (stereo not given),16.3%
17,CN(Cc1ccco1)C[C@H]1OC[C@@H]2CCN(Cc3cccs3)C[C@@H]21,3.35%
18,CCC(CC)C(O)CNC(=O)Nc1cc(C)nn1C (stereo not given),-1.77%
19,CC(C)CN1CCC2(CCN(Cc3ccsc3)CC2)C1=O,-5.3%
20,CCC(=O)N1CCCC1c1nccnc1Nc1ncccn1 (stereo not given),1.12%

row,Compound,Percent Effect
1,Cc1nc(CNCC2CN(C)CCO2)cs1 (stereo not given),-3.4%
2,Cc1cc(C)n(Cc2ccc(C(=O)NCCN3CCOCC3)cc2)n1,-4.18%
3,c1cnn(CC2CN(c3ncnc4ccsc34)CCO2)c1 (stereo not given),1.65%
4,CCc1nc(CN(C)C2CCN(CCNS(=O)(=O)CC)C2)no1 (stereo not given),5.16%
5,Cc1nc(C2CCCN2CC(=O)NCCc2ccsc2)no1 (stereo not given),1.22%
6,CS(=O)(=O)N1CCOCC2(CCN(C(=O)c3cccnc3)CC2)C1,-2.76%
7,CN1CCN(Cc2nnc(C3CCN(CC4CC4)CC3)n2C)CC1,-0.891%
8,O=C(CCc1ccc(=O)[nH]n1)N1CCCC(COc2ccc(F)cc2)C1 (stereo not given),3.84%
9,CN1CCN(C(=O)c2nc3c(o2)CN(C(=O)c2cccnc2)C3)CC1,2.23%
10,CN(C)S(=O)(=O)N1C[C@@H](Oc2ccccn2)[C@H]2OCCC[C@H]21,2.06%
11,Cc1cc(C)c2c(c1)C1(CC(=O)Nc3c1cnn3C(C)C)C(=O)N2 (stereo not given),1.68%
12,CCC(CNC(=O)Nc1cnn(CC)c1)N1CCCC1 (stereo not given),-2.08%
13,CCn1c(C)nnc1CN(C)C1CCN(CCn2cccn2)C1 (stereo not given),1.41%
14,Cn1cc(CN2CC3(CCN(C(=O)c4cscn4)C3)C2)cn1,-5.56%
15,CCN1CCN(c2ccc(CNC(=O)c3c(C)noc3C)cn2)CC1,-3.84%
16,CCc1ncc(C(=O)N2CCOCC2c2c(C)n[nH]c2C)s1 (stereo not given),2.97%
17,O=C(NCCCO)Nc1cccc(Cl)c1F,1.48%
18,CCN(Cc1nc2c(cnn2C)c(=O)[nH]1)Cc1cccs1,-1.27%
19,O=C(c1ccc(-n2ccnc2)nc1)N1CCCC(n2cccn2)C1 (stereo not given),-4.43%
20,Cc1cnccc1CN1C[C@@H](O)[C@H](Oc2cccc(F)c2)C1,-1.59%

# Molecular target: Shiga toxin 2 (Escherichia coli O157:H7) (UniProt P09385+P09386)
# Assay: E. coli 0.157:H7 Shiga Toxin SOP - stx2 screening assay
# Format: functional
# Parameters: scale not given: direction of the effect not stated beside the values
# Settings: 30 µM
row,Compound,Percent Effect
1,Cc1n[nH]c(C2CN(CC(=O)NCCc3ccsc3)CCO2)n1 (stereo not given),7.26%
2,CN(C)CC1CN(Cc2ccc3c(c2)OCO3)Cc2nccn2C1 (stereo not given),4.74%
3,Cc1cc(C(=O)NCc2ccc(N3CCCC(C(N)=O)C3)cc2)[nH]n1 (stereo not given),-16.8%
4,Cc1ccc(OCCCNC(=O)NC(C)c2nncn2C)cc1 (stereo not given),7.34%
5,COCCN(Cc1ccoc1)C(=O)c1c(F)cccc1Cl,5.86%
6,COCC(=O)N1CCCC2(CCN(c3ccsc3)C2=O)C1 (stereo not given),0.668%
7,Cc1cc(CNc2cc(Cl)ccc2Cl)no1,2.51%
8,Cn1cc(CN2CCCN(C(=O)c3ccc4c(c3)COC4)CC2)cn1,30.1%
9,Cc1cccc(C(=O)N2CCCCC2c2ccc(CN(C)C)cc2)n1 (stereo not given),13.7%
10,Cn1cc(Cl)cc1C(=O)N1CCN(Cc2ccsc2)CC1,15.6%
11,CC(C)C(C(=O)N1CCCN(Cc2nccn2C)CC1)N1CCCC1 (stereo not given),27%
12,COC(=O)C(NC(=O)COC1CCCC1)c1cc(F)ccc1F (stereo not given),-22.4%
13,CCc1nc(CN2CCCC(NCc3cc(C)no3)C2)no1 (stereo not given),9.82%
14,CNS(=O)(=O)c1cccc(CNc2nccc(C(F)(F)F)n2)c1,4.67%
15,O=C([C@H]1CCCO1)N1CCc2ncnc(NC3CC3)c2CC1,-32%
16,Cc1cnc2n(c1=O)CC(C(=O)Nc1cccc3cccnc13)CS2 (stereo not given),23.5%
17,CN(Cc1ccco1)C[C@H]1OC[C@@H]2CCN(Cc3cccs3)C[C@@H]21,-17.4%
18,CCC(CC)C(O)CNC(=O)Nc1cc(C)nn1C (stereo not given),-3.6%
19,CC(C)CN1CCC2(CCN(Cc3ccsc3)CC2)C1=O,-18.6%
20,CCC(=O)N1CCCC1c1nccnc1Nc1ncccn1 (stereo not given),2.75%

row,Compound,Percent Effect
1,Cc1nc(CNCC2CN(C)CCO2)cs1 (stereo not given),-38.1%
2,Cc1cc(C)n(Cc2ccc(C(=O)NCCN3CCOCC3)cc2)n1,6.83%
3,c1cnn(CC2CN(c3ncnc4ccsc34)CCO2)c1 (stereo not given),-10.2%
4,CCc1nc(CN(C)C2CCN(CCNS(=O)(=O)CC)C2)no1 (stereo not given),-60.5%
5,Cc1nc(C2CCCN2CC(=O)NCCc2ccsc2)no1 (stereo not given),-9.77%
6,CS(=O)(=O)N1CCOCC2(CCN(C(=O)c3cccnc3)CC2)C1,-13.1%
7,CN1CCN(Cc2nnc(C3CCN(CC4CC4)CC3)n2C)CC1,2.65%
8,O=C(CCc1ccc(=O)[nH]n1)N1CCCC(COc2ccc(F)cc2)C1 (stereo not given),6.15%
9,CN1CCN(C(=O)c2nc3c(o2)CN(C(=O)c2cccnc2)C3)CC1,-53.6%
10,CN(C)S(=O)(=O)N1C[C@@H](Oc2ccccn2)[C@H]2OCCC[C@H]21,-15.9%
11,Cc1cc(C)c2c(c1)C1(CC(=O)Nc3c1cnn3C(C)C)C(=O)N2 (stereo not given),1.39%
12,CCC(CNC(=O)Nc1cnn(CC)c1)N1CCCC1 (stereo not given),1.4%
13,CCn1c(C)nnc1CN(C)C1CCN(CCn2cccn2)C1 (stereo not given),12.1%
14,Cn1cc(CN2CC3(CCN(C(=O)c4cscn4)C3)C2)cn1,-18.3%
15,CCN1CCN(c2ccc(CNC(=O)c3c(C)noc3C)cn2)CC1,-40.9%
16,CCc1ncc(C(=O)N2CCOCC2c2c(C)n[nH]c2C)s1 (stereo not given),7.37%
17,O=C(NCCCO)Nc1cccc(Cl)c1F,-9.57%
18,CCN(Cc1nc2c(cnn2C)c(=O)[nH]1)Cc1cccs1,5.32%
19,O=C(c1ccc(-n2ccnc2)nc1)N1CCCC(n2cccn2)C1 (stereo not given),28.7%
20,Cc1cnccc1CN1C[C@@H](O)[C@H](Oc2cccc(F)c2)C1,-1.74%
